This passage reports max response, Potency and outcome results from PubChem BioAssay (NCATS).

“And” between values parts separate entries of the source, which are not always exact repeats. Identical values can stand only once. Inconclusive results are not listed. The source made the active and inactive calls. Calls follow the shape of the dose curve; as a rule, active = well fitted inhibition curve with a large enough effect; inconclusive = small, poorly fitted or top-dose-only effect; inactive = flat fitted curve, though single readings scatter.
% is scaled to controls: 0 for no effect and ±100 for the full control effect; potency is read from the fitted curve at half-maximal effect.

The test concerns KB-3-1. The test can be described thus: Cytotoxic Profiling of Annotated Libraries Using Quantitative High-Throughput Screening (AID 1296008). Also: nearly all actives have a fitted effect of over 60% in size. The settings on record: Five cell lines viability, CellTiter-Glo ATP luminescence, 48-72 h; max response: hits give low values. From the text:
Cell-based phenotypic screening is a commonly used approach to discover biological pathways, novel drug targets, chemical probes and high-quality hit-to-lead molecules. Many hits identified from high-throughput screening campaign are ruled out through a series of follow-up potency, selectivity/specificity, and cytotoxicity assays. Prioritization of molecules with little or no cytotoxicity for a more in-depth downstream evaluation influence the future direction of projects, so cytotoxicity profiling of the screening libraries at early stage is essential for increasing the likelihood of candidate success. […] For the annotated library, we also examined the primary targets and mechanistic pathways regularly associated with cell death. To our knowledge, this is the first study to use high-throughput screening to profile large libraries for cytotoxicity assessment in both normal and cancer cell lines. In summary, the results generated here constitutes a valuable resource for the scientific community and provides insight on identifying cytotoxic compounds with particular mechanisms of action, and prioritizing compounds with suitable cytotoxicity profile for further evaluation.
A pintool (Kalypsys) was used to transfer 23 nL of compound solution to the 1536-well assay plates. After 48 or 72 hr incubation at 37 degree Celsius, 5% CO2 and 95% humidity, 2.5 uL of CellTiter-Glo (Promega) was dispensed into each well using a dispenser (Aspect Automation, St. Paul, MN) with solenoid valves (Lee Valves, Westbrook CT). Plates were left at room temperature for 10 min before imaging the ATP-coupled luminescence using a ViewLux microplate imager (PerkinElmer, Waltham, MA).
For the compound `FC(F)(F)c1ccccc1-c1cc(C(F)(F)F)c2nc(C3=NOC4(CCCCC4)C3)[nH]c2c1`, the max response is -18.9% (inactive).

Take `O=S(=O)(NCc1ccccn1)c1ccc(Br)c2ccccc12`: the max response was 0.961% (inactive).

Take `COc1ccc(S(=O)(=O)n2cnc3cc(C)c(C)cc32)cc1`: the max response is -13.8% (inactive).

Turning to `CC12CCC3C1C(c1c(cc(O)c(C(=O)c4ccccc4)c1O)O2)C3(C)C` (stereo not given), the max response was -20.8% (inactive).

For the compound `CC1OC(OC2C(O)COC(O[C@@H]3[C@@H](O)[C@@H](O)[C@H](OC4C(OC(=O)[C@]56CCC(C)(C)CC5C5=CCC7[C@@]8(C)C[C@H](O)[C@H](OC9OC(CO)C(O)C(O)C9O)[C@@](C)(CO)C8[C@H](O)C[C@@]7(C)[C@]5(C)CC6)OCC(O)C4O)O[C@H]3C)C2O)C(O)C(O)C1O` (stereo not given in full), the max response was 8.32% (inactive).

Regarding `C=CC(C)(C)C12CC3C(=O)N4C(CC5(C(C)(C)C=C)c6ccccc6NC45)C(=O)N3C1Nc1ccccc12` (stereo not given), the max response was 3.74% (inactive).

On to `CC(=O)O[C@H]1CC[C@@]2(C)C(=CC[C@@H]3[C@@H]2CC[C@]2(C)C(c4cccnc4)=CC[C@@H]32)C1`, for which the max response was 0.542% (inactive).

Regarding `COc1c2c(nc3occc13)C(CC=C(C)C)(OC)C(O)CC2` (stereo not given), the max response was -4.13% (inactive).

With `COc1ccc(CCCN2CCC(COC(c3ccccc3)c3ccccc3)CC2)cc1`, the max response was -17.2% (inactive).

On to `CCCN(CCc1ccsc1)C1CCc2c(O)cccc2C1` (stereo not given), for which the max response was 0.967% (inactive).

For `COc1c(C(O)CC(C)C)ccc2c1C(=O)OCc1cc(C)cc(O)c1O2` (stereo not given), the max response was -22.7% (inactive).

With `CO[C@H]1[C@@H](O)[C@H](N)[C@@H](O[C@H]2O[C@H]([C@H](C)N)CC[C@H]2N)[C@H](O)[C@@H]1N(C)C(=O)CN`, the max response is -19.3% (inactive).

Turning to `Cc1cc(Nc2ccccc2C(=O)O)ccc1Cl`, the max response is -5.19% (inactive).

Take `CCN(CC)C(=O)c1ccc(Nc2nc(OCC3CCCCC3)c3[nH]cnc3n2)cc1`: the Potency was 14.6 µM (active).

Consider `O=C(Nc1ccc(N(Cc2ccsc2)C(=O)Cn2nnc3ccccc32)cc1)C1CC1`, for which the max response is 6.41% (inactive).

Take `CN1CCN(C(=O)CN[C@@H]2C[C@H]2c2ccc(OCc3ccccc3)cc2)CC1`: the max response is -22.7% (inactive).

For `COc1cc(C#N)ccc1S(=O)(=O)Nc1ccc2c(c1)cc(C)c(=O)n2C`, the max response was -22.2% (inactive).

With `COc1ccnc(CS(=O)c2nc3cc(OC(F)F)ccc3[nH]2)c1OC` (stereo not given), the max response is -2.25% (inactive) and -1.6% (inactive).

On to `CO[C@H]1O[C@@H]2O[C@@]3(C)CCC4[C@H](C)CCC([C@H]1C)[C@]42OO3` (stereo not given in full), for which the call was inactive.

Take `COc1cc2nc(N3CCN(C(=O)COc4c(OC)cccc4C(C)C)CC3)nc(N)c2cc1OC`: the max response was 8.96% (inactive).

As for `C[C@@H](NC(=O)C(=O)c1c[nH]c2ccc([N+](=O)[O-])cc12)c1ccccc1`, the max response is -11% (inactive).

In the case of `CN1CC(O)c2cc(N=NC(N)=O)c(O)cc21` (stereo not given), the max response was -10.6% (inactive).

Consider `COC1=C(C(=O)O)N2C(=O)[C@@H](NC(=O)[C@H](N)C3=CCC=CC3)[C@H]2SC1`, for which the max response is -6.73% (inactive).

Turning to `NNc1nnc(Cc2ccncc2)c2ccccc12`, the max response is -26.3% (inactive).

With `COc1c(F)cccc1C(=O)N1C[C@@H](C)CC[C@H]1CNc1ccc(Br)cn1`, the max response is -16% (inactive).

With `CN[C@H]1CC[C@@H](c2ccc(Cl)c(Cl)c2)c2ccccc21`, the max response is -11.2% (inactive).

With `CC(=O)O[C@@H]1C[C@]2(C)[C@@]3(CCC4[C@@]5(C)CC[C@H](O[C@@H]6O[C@H](C(=O)O)[C@@H](O)[C@H](OC7OC(CO)C(O)C(O)[C@H]7O[C@@H]7O[C@@H](C)[C@H](O)[C@@H](O)[C@H]7O[C@@H]7OC[C@](O)(CO)[C@H]7O)[C@H]6OC6OC(CO)C(O)C(O)C6O)C(C)(C)C5CC[C@]42C)OC[C@@]12CCC(C)(C)CC23` (stereo not given in full), the max response is -5.11% (inactive).

Consider `Nc1c(S(=O)(=O)c2ccccc2)c2nc3ccccc3nc2n1-c1ccc(F)cc1`, for which the max response is 9.53% (inactive).

`Cn1c(CO)c(-c2ccccc2)c2cc([N+](=O)[O-])ccc21`: the max response was -20.1% (inactive).

On to `CC(CCC1(O)OC2CC3C4CC=C5CC(O[C@@H]6O[C@H](CO)[C@@H](O[C@@H]7O[C@@H](C)[C@H](O)[C@@H](O)[C@H]7O)[C@H](O)[C@H]6O[C@@H]6O[C@@H](C)[C@H](O)[C@@H](O)[C@H]6O)CCC5(C)C4CCC3(C)C2C1C)CO[C@@H]1O[C@H](CO)[C@@H](O)[C@H](O)[C@H]1O` (stereo not given in full), for which the max response was 6.64% (inactive).

For the compound `COc1ccc(CCN(C)CCCOc2nsc(-c3ccccc3)n2)cc1OC`, the max response was -3.88% (inactive).

In the case of `C=C1C(=O)OC2CC3(C)C(O)C(=O)C=C(C)C3CC12` (stereo not given), the outcome was inactive.

Consider `CNS(=O)(=O)c1ccccc1Nc1nc(Nc2ccc(N3CCN(C)CC3)cc2OC)ncc1Br`, for which the Potency is 4.61 µM (active).

For `C=C(C)[C@@H]1CC=C(COC(=O)NC(=O)c2ncn3c(=O)n(C)nnc23)CC1`, the max response was 2.36% (inactive).

As for `O=C(NCCCNC(=O)c1ccc[nH]c1=O)c1cc(-c2ccccc2)on1`, the max response is -25.1% (inactive).

On to `COC(=O)c1sccc1S(=O)(=O)Nc1ccc(Nc2ccccc2)cc1OC`, for which the max response is -21.5% (inactive).

As to `COc1cc2ncnc(Nc3ccc(F)c(Cl)c3)c2cc1O`, the max response is -4.6% (inactive).

In the case of `C[C@@]12C(=O)N(c3ccc(C(=O)Nc4cccc5cccnc45)cc3)C(=O)[C@@H]1[C@@H]1C=C[C@H]2C1`, the max response was -11.1% (inactive).

On to `COc1ccc(OC)c(-c2ccc(NC(=O)c3ccncc3F)cc2)c1`, for which the max response is -12.6% (inactive).

Turning to `NC(=O)C[C@@H](N)C(=O)O`, the max response was -17.1% (inactive).
